# High-throughput results: PubChem, National Center for Advancing Translational Sciences (NCATS)
# JMJD2A Tudor inh = qHTS Assay for Inhibitors of JMJD2A-Tudor Domain. Lysine-specific demethylase 4A (Homo sapiens), O75164. 390,000 compounds, 4.4% hits. Potency, µM (highest dose often 114 µM), for the others: top-dose activity change, negative = inhibition, actives largely listed as inhibitors. AlphaScreen JMJD2A-Tudor / H3K4me3 peptide binding. AID 504339, 2011; further: on the % scale 0 is the no-effect control and ±100 the full control effect; nearly all actives have a fitted effect of over 50% in size
# Target sequence (O75164 whole entry, looked up, the tested form may be a part): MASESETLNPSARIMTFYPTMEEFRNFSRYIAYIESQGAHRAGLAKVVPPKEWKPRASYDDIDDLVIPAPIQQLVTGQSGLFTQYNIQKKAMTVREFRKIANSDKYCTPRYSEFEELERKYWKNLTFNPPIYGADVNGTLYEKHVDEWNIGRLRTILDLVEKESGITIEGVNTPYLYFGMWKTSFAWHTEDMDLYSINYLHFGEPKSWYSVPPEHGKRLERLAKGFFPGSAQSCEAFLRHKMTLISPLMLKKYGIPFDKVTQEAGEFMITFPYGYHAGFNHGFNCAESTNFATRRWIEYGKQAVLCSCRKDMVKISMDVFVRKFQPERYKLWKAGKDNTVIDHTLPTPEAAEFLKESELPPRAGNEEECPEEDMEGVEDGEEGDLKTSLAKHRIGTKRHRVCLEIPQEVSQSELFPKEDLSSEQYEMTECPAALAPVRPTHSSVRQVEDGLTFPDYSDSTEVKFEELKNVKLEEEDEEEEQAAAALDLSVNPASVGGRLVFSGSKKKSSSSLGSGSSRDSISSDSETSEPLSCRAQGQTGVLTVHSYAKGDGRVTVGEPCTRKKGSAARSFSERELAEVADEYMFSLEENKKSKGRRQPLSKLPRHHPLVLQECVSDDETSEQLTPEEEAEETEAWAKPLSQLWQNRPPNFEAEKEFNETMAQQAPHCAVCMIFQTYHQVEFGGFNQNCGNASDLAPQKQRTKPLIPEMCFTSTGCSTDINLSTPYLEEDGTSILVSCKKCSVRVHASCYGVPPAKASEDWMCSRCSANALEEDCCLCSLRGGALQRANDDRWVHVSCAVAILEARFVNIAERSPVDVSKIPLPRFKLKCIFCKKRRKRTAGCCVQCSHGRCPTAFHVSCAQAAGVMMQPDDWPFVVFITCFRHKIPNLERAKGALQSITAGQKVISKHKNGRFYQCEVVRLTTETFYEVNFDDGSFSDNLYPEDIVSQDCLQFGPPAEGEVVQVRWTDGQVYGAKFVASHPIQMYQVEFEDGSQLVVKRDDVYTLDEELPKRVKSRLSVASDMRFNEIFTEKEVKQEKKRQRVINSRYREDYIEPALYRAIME
# HP1b chromo inh = HTS for Inhibitors of HP1-beta Chromodomain Interactions with Methylated Histone Tails; Chromobox protein homolog 1 (Homo sapiens), P83916; AlphaScreen HP1-beta / biotin-H3K9me3 peptide binding; Potency, µM (top dose mostly 114 µM), for the others: at the top dose activity change, negative = inhibition, usual class: inhibitors; 390,000 compounds, 0.56% hits; further: nearly all actives have a fitted effect of over 70% in size
#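 AlphaScreen: HP1-beta (50 nM) preformed 30 min with biotin-H3(1-18)K9me3 peptide (50 nM) in PBS pH 7.4, 0.01% Tween-20. Compound added for 30 min at RT, then streptavidin donor/nickel chelate acceptor beads (10 ug/mL) for 30 min.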
# G9a inh = qHTS Assay for Inhibitors of Histone Lysine Methyltransferase G9a; Histone-lysine N-methyltransferase EHMT2 (Homo sapiens), Q96KQ7; G9a H3K9 monomethylation, AlphaScreen, 2 h; Potency, µM (titrated, usually from 102 µM), for inactives: at the top dose activity, negative = inhibition, hits mostly inhibitors; 350,000 compounds, 8.8% hits; AID 504332, 2011; further: on the % scale 0 is the no-effect control and ±100 the full control effect; nearly all actives have a fitted effect of over 75% in size
#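 G9a (20 nM) preincubated 15 min RT with compounds, then 500 nM biotinylated H3K9 peptide and 20 uM SAM added; 2 h RT reaction. Monomethyl-H3K9 product detected by AlphaScreen with anti-H3K9me1 antibody, streptavidin donor and anti-rabbit IgG acceptor beads.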
# L3MBTL1 inh = qHTS Assay for the Inhibitors of L3MBTL1. AID 485360, 2010. 230,000 compounds, 0.66% hits. Potency, µM (titrated, usually from 57.1 µM), for inactives: at the top dose activity, negative = inhibition, actives largely listed as inhibitors. AlphaScreen L3MBTL1–H3K9me1 peptide binding. Lethal(3)malignant brain tumor-like protein 1 (Homo sapiens), Q9Y468; further: on the % scale 0 is the no-effect control and ±100 the full control effect; nearly all actives have a fitted effect of over 60% in size
#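 Read-out is AlphaScreen signal from streptavidin donor and nickel chelate acceptor beads (10 ug/mL final each) bridging L3MBTL1 (50 nM) and biotinylated K9-monomethylated H3(1-15) peptide (75 nM), after 30 min compound exposure at room temperature.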
# BAZ2B inh = qHTS Assay for Inhibitors of BAZ2B. Bromodomain adjacent to zinc finger domain protein 2B (Homo sapiens), Q9UIF8. AlphaScreen BAZ2B-H3K14Ac peptide displacement. Potency, µM (titrated, usually from 114 µM), without a hit: at the top dose activity change, negative = inhibition, most hits filed as inhibitors. 360,000 compounds, 4.4% hits. AID 504333, 2011; further: on the % scale 0 is the no-effect control and ±100 the full control effect; nearly all actives have a fitted effect of over 60% in size
#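 AlphaScreen displacement of biotin-H3(5-23)K14Ac peptide (50 nM final) from BAZ2B (50 nM final) in PBS pH 7.4, 0.01% Tween-20; complex preformed 30 min RT, then compounds (top 110 uM) 30 min RT, beads 20 min dark.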
# * hit, by the source's call; ? = inconclusive; · = no result shown; [ ] = remark or other dose. Compounds with a hit are over-represented: about 11% of the library has one in this group of screens. The call rests on the fitted dose curve; in most records, active means well fitted inhibition curve with a large enough effect; inconclusive means small, poorly fitted or top-dose-only effect; inactive means no such curve, though single readings can be large or run the other way. Potency means the concentration at half of the fitted maximal effect.
SMILES,JMJD2A Tudor inh,HP1b chromo inh,G9a inh,L3MBTL1 inh,BAZ2B inh
Cc1ccc(C(=O)Nc2sc3c(c2C(=O)O)CCCC3)o1,-3.2%,18.8%,?,·,-33.3%
COc1ccc(CN2CCc3ccc(NC(=O)CCc4ccccc4OC)cc3C2)c(O)c1,-24.8%,23.9%,?,·,-31.4%
CCNc1nc(OC)nc(Oc2ccc(=O)[nH]n2)n1,-12.3%,23.2%,4.2%[59 µM],·,-12.7%
COCCNC(=O)CCc1c(C)n(C)c2cc(-c3cc(OC)c(OC)c(OC)c3)nn2c1=O,-18.4%,17.3%[57 µM],7.1%[59 µM],·,-3.5%
CCOC(=O)N1CCN(c2ccncc2S(=O)(=O)N2CCCCC2)CC1,2.0%,40.7%,-0.1%,·,-9.2%
CC(=O)c1cccc(OC(=O)c2ccc3c(=O)n4c(nc3c2)CCC4)c1,-13.5%,19.5%,7.08µM*,-4.6%,-38.1%
O=C(NNC(=S)NC(=O)c1cccs1)c1ccc(O)cc1,-22.4%,49.8%,39.8µM*,·,0.4%
Cc1ccc2nc(NC(=O)C3CCN(S(=O)(=O)c4cccc5nsnc45)CC3)sc2c1,-33.3%,12.5%,1.2%[59 µM],-17.2%,?
O=S(=O)(c1ccc2ccccc2c1)N1CCN(c2nc(-c3ccccc3)nc3ccccc23)CC1,-7.8%,2.3%,·,·,·
O=C(CSc1nnnn1C1CCCCC1)N1CCc2ccccc21,-5.6%,24.4%,-1.1%[12.7 µM],·,6.8%
CC(=O)c1sc(NCc2ccccc2)nc1C,-16.6%,16.5%,70.8µM*,·,?
Cn1c(-c2sc3ccccc3c2Cl)n[nH]c1=S,22.4µM*,-27.5%,?,·,-11.7%
Clc1ccc(-c2csc(N/N=C\c3cccnc3)n2)cc1,-2.2%,31.3%,10µM*,4.6%,-29.5%
COc1ccc(NCC(=O)Nc2ccc(Cl)cc2C)c(OC)c1,50.1µM*,?,1.41µM*,-13.8%,50.1µM*
CC1CN(CCCCSc2ccccc2)CC(C)O1 (stereo unspecified),5.1%,36.6%,8.1%,-0.7%,0.0%
CCc1nc2ccc(C(=O)N3CCN(c4cccc(OC)c4)CC3)cc2nc1CC,-28.8%,11.9%,7.3%,·,-35.8%
CCc1ccccc1NC(=O)CN1C(=O)C2CCCN2c2ccc(S(=O)(=O)N(CC)CC)cc21 (stereo unspecified),-2.9%,10.1%,?,·,-3.3%
O=C(Nc1ccc(C(=O)N2CCN(c3cccc(Cl)c3)CC2)cc1)c1nsc2ccccc12,-9.1%,19.7%[57 µM],-2.8%[59 µM],·,-0.4%
C(=N\Nc1nc(-c2ccccc2)cs1)/c1ccco1,?,?,12.6µM*,?,39.8µM*
Cc1ccc(C)c(CN2C(=O)c3ccccc3S(=O)(=O)c3ccc(C(=O)N4CCN(c5ccccc5)CC4)cc32)c1,-20.2%,21.6%,?,·,-14.6%
Nc1cc([N+](=O)[O-])ccc1Nc1ccc(O)cc1,56.2µM*,?,10µM*,·,31.6µM*
COc1ccc2c(c1)NC(c1ccc(Cl)cc1)=NC(c1cccs1)=N2,14.1µM*,?,?,·,-27.7%
COCCCn1c(C23CC4CC(CC(C4)C2)C3)n[nH]c1=S,7.94µM*,5.5%,·,0.0%,4.2%
CCOC(=O)N1CCc2c(sc(NCc3ccc(N(C)C)cc3)c2C(=O)Nc2ccccc2OCC)C1,12.6µM*,?,3.16µM*,·,8.91µM*
O=C(Cn1c(=O)n(Cc2ccc(Cl)cc2)c(=O)c2cccnc21)Nc1ccccc1C(F)(F)F,-11.6%,8.8%,-4.8%[59 µM],·,4.3%
COc1ccc(CN2C[C@H](C)[C@@H](CC(=O)NCc3ccccc3)C2=O)cc1,-10.0%,4.4%,50.1µM*,2.8%,1.4%[57.1 µM]
